Compounds without any hit were thinned out: in the full panel of roughly 83,000, 20% have a hit.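 48-hour exposure, single concentration, 96-well plates; percent growth endpoint where 0 means no net growth. Active: below 10.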 Unmarked numbers belong to inactive results. Active and inactive are the calls of the source.
Tests used:
Experiment in all cases: NCI-60 one-dose screen, 48 h (100 = growth as untreated, 0 = no growth, -100 = all killed)
Settings in all cases: 10 µM unless noted
SK-MEL-2 melanoma = test system: SK-MEL-2 melanoma
EKVX NSCLC = test system: EKVX NSCLC
SN12C renal = test system: SN12C renal
UO-31 renal = test system: UO-31 renal
TK-10 renal = test system: TK-10 renal
ACHN renal = test system: ACHN renal
CAKI-1 renal = test system: CAKI-1 renal
HL-60(TB) leukemia = test system: HL-60(TB) leukemia
CCRF-CEM leukemia = test system: CCRF-CEM leukemia
MOLT-4 leukemia = test system: MOLT-4 leukemia
SR leukemia = test system: SR leukemia
RPMI-8226 leukemia = test system: RPMI-8226 leukemia
OVCAR-8 ovarian = test system: OVCAR-8 ovarian
OVCAR-5 ovarian = test system: OVCAR-5 ovarian
SK-OV-3 ovarian = test system: SK-OV-3 ovarian
IGROV1 ovarian = test system: IGROV1 ovarian
OVCAR-3 ovarian = test system: OVCAR-3 ovarian
OVCAR-4 ovarian = test system: OVCAR-4 ovarian
HS 578T breast = test system: HS 578T breast

SMILES	growth (SK-MEL-2 melanoma)	growth (EKVX NSCLC)	growth (SN12C renal)	growth (UO-31 renal)	growth (TK-10 renal)	growth (ACHN renal)	growth (CAKI-1 renal)	growth (HL-60(TB) leukemia)	growth (CCRF-CEM leukemia)	growth (MOLT-4 leukemia)	growth (SR leukemia)	growth (RPMI-8226 leukemia)	growth (OVCAR-8 ovarian)	growth (OVCAR-5 ovarian)	growth (SK-OV-3 ovarian)	growth (IGROV1 ovarian)	growth (OVCAR-3 ovarian)	growth (OVCAR-4 ovarian)	growth (HS 578T breast)
C[C@]12CCc3sc(-c4cccc(F)c4)nc3C1=CC[C@@H]1[C@@H]2CC[C@]2(C)C(=O)CC[C@@H]12	32.1%	68.3%	42.9%	1.08% (active)	24%	11.9%	36.9%	34.2%	15.8%	5.82% (active)	5.11% (active)	-2.88% (active)	28.5%	87.2%	17.9%	0.597% (active)	7.89% (active)	–	–
O=C(CC1(O)C(=O)Nc2ccccc21)c1ccc(C(=O)NCC2CCC3(CC2)OOC2(CCCCC2)OO3)cc1 (centres undefined)	70.7%	58.3%	74.4%	-77.2% (active)	104%	60.1%	39.5%	31.7%	7.85% (active)	58.4%	10.8%	48.1%	45.3%	106%	81.2%	41%	74.1%	71.9%	91.9%
c1cnc2[nH]cc(-c3csc(-c4cn(CCCCN5CCOCC5)c5ccccc45)n3)c2c1	87.8%	64%	67%	25.4%	64.4%	32.4%	44.3%	-58.2% (active)	10.1%	13.1%	-20.1% (active)	32.6%	60.6%	72.5%	81.1%	34.9%	59.8%	74.8%	54.9%
Cn1cccc1C1CC(=O)N(CCC[Se]C#N)C1=O (centres undefined)	-35.2% (active)	-65.3% (active)	-3.67% (active)	-75.9% (active)	-69.5% (active)	-4.46% (active)	-80.1% (active)	-42.8% (active)	13.8%	3.58% (active)	21.2%	–	-51.5% (active)	20.4%	-15.7% (active)	-44.1% (active)	-45.5% (active)	31.2%	-8.66% (active)
CCOC(=O)[C@@H](C)C[C@H](Cc1ccccc1)NC(=O)c1csc([C@@H](C[C@H](C(C)C)N(C)C(=O)[C@@H](NC(=O)[C@H]2C[C@H](O)CCN2C)C(C)C)OC(C)=O)n1	16.8%	47.6%	20.6%	36.1%	38.4%	19.7%	30.9%	-27.1% (active)	4.67% (active)	11.9%	5.63% (active)	–	–	41.8%	–	20.3%	5.22% (active)	35.2%	–
Cc1cccc(N2CCN(C(C)C#N)CC2)c1 (centres undefined)	104%	100%	103%	84%	119%	104%	95%	94.2%	107%	106%	98.2%	104%	106%	103%	102%	108%	109%	–	96.3%
COc1ccc(/C=C\c2cc(OC)c(OC)c(OC)c2)cc1OCC(=O)Nc1nc2ccc(C(F)(F)F)cc2s1	-2.78% (active)	77.3%	45.8%	21%	8.6% (active)	38.2%	24.5%	11.8%	25.4%	16.3%	26.5%	21.2%	17.5%	94.1%	10.8%	19.3%	-51.8% (active)	57.4%	-8.14% (active)
COP(=S)(N1CC1)N1CC1	103%	106%	112%	84.3%	110%	103%	93.6%	106%	105%	101%	89.9%	104%	135%	95.9%	110%	106%	113%	111%	121%
CCn1cnc2c(Nc3cccc(Cl)c3)nc(N[C@@H]3CCCC[C@@H]3N)nc21	-1.69% (active)	11.8%	6.96% (active)	-13.3% (active)	13.5%	0.47% (active)	25.1%	-51.6% (active)	2.54% (active)	-10.9% (active)	-32.7% (active)	-33.2% (active)	–	3.37% (active)	40.1%	5.27% (active)	0.926% (active)	-7.56% (active)	26.9%
O=[N+]([O-])CC(c1ccccc1Cl)c1c(-c2ccccc2)[nH]c2ccccc12 (centres undefined)	27.2%	40.6%	53.4%	45.1%	61.6%	39.7%	24.4%	6.94% (active)	23.6%	30.3%	18.9%	45.2%	–	69.1%	44.1%	33.8%	9.26% (active)	66.4%	41.2%
C[C@]12CC[C@H]3[C@@H](C[C@@H]4SC(Nc5ccccc5)=N[C@@]45CC(O)CC[C@]35C)[C@@H]1CCC2O (some centres undefined)	51.7%	73.2%	10.1%	26.1%	65%	36.8%	49%	15.7%	0.738% (active)	6.79% (active)	8.06% (active)	-32.3% (active)	-8.95% (active)	92.2%	89.6%	11.2%	-31.6% (active)	64.1%	3.65% (active)
CC1=C(CN)C2=C(C)C3(CC3)[C@@](C)(O)C(=O)C2=C1	98.5%	102%	90.2%	90.3%	102%	97.3%	94.7%	88.2%	110%	96.7%	–	114%	84.2%	97.9%	–	94.8%	101%	93.2%	86%
CC[C@H](C)[C@H](NC(=O)NC(C)(C)C)C(=O)N(C)[C@H](C[C@@H](OC(C)=O)c1nc(C(=O)N[C@@H](Cc2ccccc2)C[C@H](C)C(=O)OC)cs1)C(C)C	47.3%	29.4%	12.1%	45.4%	49.5%	22.7%	22.2%	-14.6% (active)	10.7%	17.4%	10.6%	-3.75% (active)	18%	34.8%	–	24.5%	-16.8% (active)	36.2%	3.72% (active)
CCOC(=O)[C@@H](C)C[C@H](Cc1ccccc1)NC(=O)c1nc([C@@H](C[C@H](C(C)C)N(C)C(=O)[C@@H](NC(=O)[C@H]2CCCCN2C)C(C)C)OC(C)=O)sc1CCOCc1ccccc1	-50.6% (active)	10.8%	-58.9% (active)	-56.3% (active)	-6.54% (active)	-22% (active)	-23.5% (active)	-62.9% (active)	0.263% (active)	-2.06% (active)	-36.9% (active)	-32% (active)	-19.3% (active)	6.59% (active)	-3.36% (active)	-4.01% (active)	-53% (active)	–	-27.9% (active)
O=C(Nc1ccc([N+](=O)[O-])cc1)C(Cl)(Cl)Cl	102%	89.4%	95.3%	87.3%	113%	86.9%	83.3%	108%	101%	107%	94.1%	106%	100%	95.6%	115%	93.5%	117%	103%	99.8%
O=P1(NCCCl)OCCCN1CCCl (centres undefined)	99.6%	105%	101%	87.5%	97.7%	98.8%	99%	100%	99.1%	101%	91.2%	105%	114%	–	100%	111%	107%	112%	92.7%
